In ChEMBL document CHEMBL4513216, “Probing the Open Global Health Chemical Diversity Library for Multistage-Active Starting Points for Next-Generation Antimalarials” (ACS Infect Dis, 2020) one finds INHIBITION data, which are given here for 54 molecules.

The campaign covered roughly 69,000 compounds. About 8,600 (12%) showed an effect of 50% or more. Many of the other results were omitted from the sample, so strong results are more common in it than they were.

The subject of the test is Plasmodium berghei. In words: Screen against P. berghei liver stage (PbLuc), transformed with Luciferase, at 10uM. The conditions noted are these: tested at 10 uM. It is filed as functional, HepG2.
For `Cc1noc(C2CCN(C(=O)c3cc(Cl)c(Cl)n3C)CC2)n1`, the INHIBITION stood at 16.6%. The same measure for `Cc1cccc2cc(CN3CCCN4CCC[C@H]4C3)c(=O)[nH]c12`: 34.9%; for `NCCc1cccc(CN2CCN(c3ccccc3)C(=O)C2)c1`: 26.8%. The same measure for `Cc1nn(C)c2ncc(S(=O)(=O)N3CCCC(C)CC3)cc12` (centres undefined): 45.1%; for `CCN1CC(C(=O)NCCn2cccc2)CCC1=O` (centres undefined): 44.8%; for `Cc1ccc(C(C)(C)CNC(=O)NC(C)Cn2cncn2)cc1` (centres undefined): 61.1%. Regarding `CN1CC=C(c2noc(CCC(=O)N3CCc4ccccc43)n2)CC1`, the INHIBITION is given as 32.5%.

For `CCc1cc(N2CCC(NCCc3ccccc3F)CC2)nc(C)n1`, the INHIBITION is recorded as 11%. For `CCc1nc(C2CCCN(C(=O)c3cc(C(C)C)[nH]n3)C2)no1` (centres undefined), the INHIBITION amounted to 21.6%. With `Cc1n[nH]c(C)c1CCc1nc(C2CC2)n[nH]1`, the INHIBITION is 50.7%. As to `COc1ccc2c(c1)OCC(CNC(=O)c1cnc(O)cn1)C2` (centres undefined), the INHIBITION is 12.9%. `CCC1(CO)CCCN(C(=O)c2cc(COc3ccccc3F)[nH]n2)C1` (centres undefined): the INHIBITION is -39.3%. `CN1C[C@H]2CNC[C@@]2(C(=O)NC2CCN(c3ncccc3C#N)CC2)C1`: the INHIBITION is reported as 36.6%.

With `O=C(C1CCC1)N1CCC2(CC1)CNCCO2`, the INHIBITION was -12.4%. On to `O=C(O)CCc1cccc(C2CCCN2Cc2ccc(F)c(F)c2)n1` (centres undefined), for which the INHIBITION amounted to 58%.

On to `CCCOc1cc(C)ccc1NC(=O)N(C)C`, for which the INHIBITION is recorded as 24.2%. The figure for `COCC(=O)Nc1ccccc1Sc1c(C)n[nH]c1C` is 60%; for `CC1(C2CCN(CC(N)=O)CC2)CN(Cc2ccccc2)C(=O)CO1` (centres undefined) it is 0.301%; for `Cc1cccc(-c2noc(CN3CCC(c4ccn[nH]4)CC3)n2)c1` it is -39.6%.

As to `Cc1c(C(=O)N2CCCC(n3nnc4cc(F)ccc43)C2)cnn1C` (centres undefined), the INHIBITION is recorded as 2.71%. For the molecule `Cn1ncc(-c2cc(-c3cccc(O)c3)nc(N)c2C#N)c1C1CC1`, the INHIBITION is given as 80%.

On to `CN(Cc1ccsc1)C(=O)c1ccc2c(c1)NC(=O)CO2`, for which the INHIBITION was 6.8%.

`Cc1cnn(CCC(=O)N2CCN(c3ccc(C#N)cn3)CC2)c1`: the INHIBITION is 5.9%.

As to `O=C(O)[C@@H]1CN(C(=O)c2ccc(F)c(F)c2)C[C@H]1c1cccc(F)c1`, the INHIBITION worked out at 65.7%. The same measure for `CC(C)CSCCCNC(=O)C1CCOCC1`: 6.54%; for `COCCNC(=O)Cn1cc(OCc2ccccc2)c(=O)cc1CO`: -8.66%; for `CS(=O)(=O)NC(c1ccccc1)c1ccc2c(c1)CCCO2` (centres undefined): -9.98%. Regarding `OCCn1cc(CN2CCN(CCOc3cccc(F)c3)CC2)cn1`, the INHIBITION was determined as 33.95%.

With `COc1ncccc1CN1C[C@H]2CCN(c3ncccn3)C[C@H]2C1`, the INHIBITION worked out at 56.4%.

In the case of `CC(C)OCc1ncn2c1CN(CC1CC1)CCC2`, the INHIBITION is 66%.

As to `O=C1NCC2(CCC(C(=O)N3CCCC(O)C3)CC2)Oc2ccccc21` (centres undefined), the INHIBITION is reported as 8.72%. For the molecule `CCc1nccn1C1CCCN(C(=O)Cc2cn3ccsc3n2)C1` (centres undefined), the INHIBITION is on record as -23.9%. The same measure for `O=C(Nc1cnccn1)[C@H]1CC[C@@H]2[C@@H](CCN2Cc2ccccn2)O1`: -5.08%; for `CCOC1CC2(CCN(c3cnccn3)CC2)c2ccccc21` (centres undefined): 37.9%; for `CCS(=O)(=O)N(C)C1CCN(C(=O)c2ccc(Cl)cc2)CC1`: 47.4%. Consider `CCN(CC1CCOC1)C(=O)c1ccn(-c2cc(C)ccc2OC)n1` (centres undefined), for which the INHIBITION turned out to be 30.5%. Turning to `Cn1nccc1-c1ccc2nc(C3CCNCC3)nn2c1`, the INHIBITION came to -3.33%. With `CN(Cc1cnn(C)c1)CC(O)c1ccc2c(c1)OCO2` (centres undefined), the INHIBITION is given as 46.6%. Regarding `CN(C)Cc1cn2c(n1)CN(C1CCOC1)CC2` (centres undefined), the INHIBITION amounted to -4.32%. Regarding `CNC(=O)CCCNCc1c(C)nn(CC(C)C)c1N(C)C`, the INHIBITION was 53.3%.

With `O=S(=O)(c1ccccc1)N1C[C@@H]2CCCCN(Cc3cccs3)[C@@H]2C1`, the INHIBITION was 11.8%. `O=C(CC1COCCN1)N1CCC2(CCc3ccccc32)CC1` (centres undefined): the INHIBITION is recorded as -60.2%. For `CC(C)Oc1cccc(CN2CCC(c3n[nH]c4ncccc34)CC2)c1`, the INHIBITION was 66.5%. For the molecule `O=C(c1ccccc1)N1C[C@@H]2CCCO[C@@H]2[C@H](N2CCCC2)C1`, the INHIBITION is listed as 52.6%. With `Cc1nc[nH]c1CN(Cc1ccccc1)C1CC(C)(C)NC(C)(C)C1`, the INHIBITION amounted to 6.785%. Turning to `CSCCCN1C[C@H](NC(=O)c2ccc(C#N)nc2)[C@@H](C2CC2)C1`, the INHIBITION is 27.4%.

On to `CN1CCN(C(=O)c2cccn2C)Cc2cccnc21`, for which the INHIBITION stood at 16.4%. Regarding `Cc1cccc(CN2C(=O)CCC23CCN(C(=O)c2ccco2)CC3)n1`, the INHIBITION was -24.5%. The figure for `Cc1ccc2c(c1)C(=O)NCC1(CCN(C(=O)c3scnc3C)CC1)O2` is 15.9%. As to `COc1ccc(NC(C)=O)cc1S(=O)(=O)Nc1ccon1`, the INHIBITION is recorded as 35.7%.

Take `CS(=O)(=O)c1cc(S(N)(=O)=O)ccc1NCC1CCCO1` (centres undefined): the INHIBITION was 30%.

As to `CN(CCNC(=O)N1CCCC1)C(=O)OC(C)(C)C`, the INHIBITION was found to be -30.5%. In the case of `COCCc1noc(CN2CCCC(Cn3cncn3)C2)n1` (centres undefined), the INHIBITION came out at -0.96%. In the case of `O=C(N1CCOCC1)N1CCc2ncnc(Oc3cccnc3)c2CC1`, the INHIBITION was determined as 0.734%.
